# Measurements published in PubChem BioAssay AID1347419 (Sanford-Burnham Center for Chemical Genomics, 2020).
# Out of some 99,000 compounds screened, about 820 (0.83%) were called active.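 How the source made its calls: active means Z-score of -3 or lower, scaled per plate to the spread of control and sample wells; inactive means z-score above -3.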 Only a selection was taken, and actives are over-represented in it overall.
# Biological target: Protein-tyrosine kinase 2-beta (Homo sapiens) (UniProt Q14289)
# Experiment: Pyk2 FERM oligomerization blockers – Q293 cells, FERM NanoBiT luminescence, HTS, primary screen (AID 1347419);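 further: the deposit names both 25 µM and 10 µM; negative z-score means lost luminescence so less FERM oligomerization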
# Set-up: dose or concentration left out as unconfirmed
# Settings: hits give low values
# Sequence of Protein-tyrosine kinase 2-beta (Homo sapiens) (Q14289 whole entry, looked up): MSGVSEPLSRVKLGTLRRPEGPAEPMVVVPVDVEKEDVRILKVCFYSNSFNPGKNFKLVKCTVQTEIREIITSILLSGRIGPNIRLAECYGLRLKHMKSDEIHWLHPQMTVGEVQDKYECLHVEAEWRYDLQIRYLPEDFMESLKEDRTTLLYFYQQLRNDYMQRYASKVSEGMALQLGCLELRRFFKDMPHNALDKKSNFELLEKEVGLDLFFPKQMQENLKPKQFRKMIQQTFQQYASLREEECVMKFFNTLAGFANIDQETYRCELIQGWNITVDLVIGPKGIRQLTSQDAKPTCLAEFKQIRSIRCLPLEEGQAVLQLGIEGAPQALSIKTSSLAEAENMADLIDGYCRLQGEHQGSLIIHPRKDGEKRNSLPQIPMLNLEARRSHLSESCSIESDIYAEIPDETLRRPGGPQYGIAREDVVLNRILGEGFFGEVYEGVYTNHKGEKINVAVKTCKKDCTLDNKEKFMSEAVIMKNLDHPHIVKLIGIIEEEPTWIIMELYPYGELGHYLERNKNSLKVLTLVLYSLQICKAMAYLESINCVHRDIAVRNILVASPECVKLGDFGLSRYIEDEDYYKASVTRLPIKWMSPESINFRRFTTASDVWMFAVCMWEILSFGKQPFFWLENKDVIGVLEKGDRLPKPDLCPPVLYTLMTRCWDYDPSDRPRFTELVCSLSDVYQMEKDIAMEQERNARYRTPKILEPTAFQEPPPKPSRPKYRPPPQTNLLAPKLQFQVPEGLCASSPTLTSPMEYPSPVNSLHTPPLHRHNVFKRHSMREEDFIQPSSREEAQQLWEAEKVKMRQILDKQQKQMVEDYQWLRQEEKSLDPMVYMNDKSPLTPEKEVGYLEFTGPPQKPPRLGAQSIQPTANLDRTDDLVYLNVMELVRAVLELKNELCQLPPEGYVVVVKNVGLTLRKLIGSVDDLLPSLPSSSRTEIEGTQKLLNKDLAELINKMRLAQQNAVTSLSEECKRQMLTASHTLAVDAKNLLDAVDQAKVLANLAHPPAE
row,SMILES,z-score
1,Cc1nc(-c2ccc(NC(=O)c3cccs3)cc2)cs1,-0.41 (inactive)
2,Cc1cccc(N2CCN(C(c3ccccc3)c3nnnn3CC3CCCO3)CC2)c1C (configuration not stated),-3.18 (active)
3,COc1ccccc1NC(=O)C1=C(C)Nc2nc3ccccc3n2C1c1cccs1 (configuration not stated),-0.65 (inactive)
4,O=C(/C=C/c1ccccc1)c1ccoc1,2.22 (inactive)
5,N#Cc1c(/N=C/N2CCCC2)oc(-c2ccccc2)c1-c1ccccc1,-2.56 (inactive)
6,CCOc1ccc(NC(=O)CSc2nc3ccccc3c(=O)n2Cc2cccs2)cc1,0.79 (inactive)
7,COc1cccc(NC(=O)c2nn(C34CC5CC(CC(C5)C3)C4)cc2[N+](=O)[O-])c1,-0.19 (inactive)
8,CN(C)CCCNC(=S)NCc1ccc(Cl)cc1,0.46 (inactive)
9,Cc1ccc2nc(-c3cccnc3)c(NC3CCCC3)n2c1,0.15 (inactive)
10,Cc1nn(Cc2ccccc2)c2c1C(c1ccccc1)C(C#N)=C(N)O2 (configuration not stated),-3.32 (active)
11,Cc1ccc(NC(=O)Cn2cccc2C2=NC(c3ccccc3)CO2)c(C)c1 (configuration not stated),-0.85 (inactive)
12,O=C(NCCc1ccccc1)C1CCN(S(=O)(=O)c2ccc(Br)s2)CC1,0.91 (inactive)
13,Cc1ccccc1OCC(=O)Nc1ccc(N2CCN(C(=O)C(C)C)CC2)c(Cl)c1,-3.97 (active)
14,COc1ccc(C(c2nnnn2C2CCCCC2)N2CCN(c3ccccc3F)CC2)cc1 (configuration not stated),-2.56 (inactive)
15,CC(C)CN(C(=O)CN1CCN(S(=O)(=O)c2ccccc2)CC1)c1c(N)n(CC(C)C)c(=O)[nH]c1=O,0.05 (inactive)
16,COC(=O)c1ccc(NC(=O)c2ccccc2NS(=O)(=O)c2ccccc2)cc1,-3.71 (active)
17,COC(=O)c1ccc(C(=O)OC)c(NC(=S)N2CCN(c3cc(Cl)ccc3C)CC2)c1,0.27 (inactive)
18,Cc1cccc(Nc2ccccc2C(=O)NCc2ccco2)c1C,-0.62 (inactive)
19,CC(C)=C1C2CCC1C1C(=O)N(NC(=O)c3ccco3)C(=O)C21 (configuration not stated),1.15 (inactive)
20,CCCc1nc2ccccc2c(C(=O)OCc2nnc(-c3cc(OC)c(OC)c(OC)c3)o2)c1CC,-3.12 (active)
21,Cc1nc2ccccc2n1CC(=O)N/N=C/c1cccs1,0.4 (inactive)
22,Cc1ccccc1-n1c(SCC(=O)NCc2cccs2)nnc1-c1ccncc1,-0.72 (inactive)
23,CC1=C(C(=O)Nc2cc(C)ccn2)C(c2cnn(C)c2)C2=C(CC(c3ccccc3)CC2=O)N1 (configuration not stated),1.36 (inactive)
24,Cc1ccc(CNC(=O)COc2ccc3c(c2)CCC3)cc1,1.09 (inactive)
25,COc1ccc(CCn2nnnc2C(c2ccccc2)N2CCN(C)CC2)cc1OC (configuration not stated),0.7 (inactive)

row,SMILES,z-score
1,CCc1ccc(NC(=O)c2ccc(Cn3cc([N+](=O)[O-])cn3)cc2)cc1,-0.1 (inactive)
2,COc1ccc(N(CC(=O)N/N=C/c2cccs2)S(=O)(=O)c2ccc(OC)c(OC)c2)cc1,-2.54 (inactive)
3,CC(CNc1ccc([N+](=O)[O-])c2cccnc12)Nc1c([N+](=O)[O-])cc(C(F)(F)F)cc1[N+](=O)[O-] (configuration not stated),-1.13 (inactive)
4,CCOc1ccc(Br)cc1S(=O)(=O)Nc1cccc(S(=O)(=O)N(CC)CC)c1,1.18 (inactive)
5,Cn1c(=O)c2cn(-c3cccc4ccccc34)cc2n(C)c1=O,-3.24 (active)
6,CSc1nc(N)c(C#N)c(-c2ccccc2Cl)c1C#N,-2.52 (inactive)
7,CCN1CCCC1CNc1ncnc2c1[nH]c1ccc(F)cc12 (configuration not stated),1.26 (inactive)
8,Cc1nc(SCC(=O)c2ccccc2)c([N+](=O)[O-])[nH]1,-0.67 (inactive)
9,Cc1nc(-c2ccccc2)sc1C(=O)/C=C/c1ccccc1,-0.6 (inactive)
10,Cc1ccc(-c2nnc(-c3ccc(NC(=O)c4cccs4)cc3)o2)cc1,-0.15 (inactive)
11,O=C1c2ccccc2C2=Nc3ccccc3SC(c3ccccc3F)C12 (configuration not stated),-4.39 (active)
12,Cc1ccc(OC(=O)c2cc3ccccc3o2)cc1,0.88 (inactive)
13,CCCN1C(=O)C(Cc2nc3ccccc3c(=O)n2-c2ccccc2)c2cc(C)ccc21 (configuration not stated),0.19 (inactive)
14,CCSc1nc(-c2ccc(OC)cc2)cc(-c2ccc(OC)cc2)c1C#N,-1.07 (inactive)
15,O=C(Cn1cc(C(=O)c2cccs2)c2ccccc21)NCc1cccs1,-3.3 (active)
16,COc1ccc(-c2csc(NC(=O)CCCc3cccs3)n2)cc1,0.83 (inactive)
17,Cc1ccc(S(=O)(=O)NNC(=O)Nc2cccc3ccccc23)cc1,-1.37 (inactive)
18,O=S(=O)(NCCc1ccncc1)c1ccccc1,0.43 (inactive)
19,COc1cc(C(=O)Nc2oc(-c3ccccc3)c(-c3ccccc3)c2C#N)cc(OC)c1OC,-3.42 (active)
20,COC(=O)c1ccccc1NC(=O)CSc1nnnn1C,0.19 (inactive)
21,COc1ccc(CC(=O)Nc2cc(S(=O)(=O)N3CCCCC3)ccc2N2CCN(C)CC2)cc1,0.23 (inactive)
22,C=CCn1c(SCC(=O)NCc2ccccc2)nnc1-c1cc(Br)ccc1O,-0.9 (inactive)
23,CC(=O)Oc1c(C(=O)c2nnc(C)o2)c(=O)n(Cc2ccccc2)c2ccccc12,0.7 (inactive)
24,CCCCC(NS(=O)(=O)c1ccc(C)cc1)C(=O)Oc1ccc2c3c(c(=O)oc2c1)CCC3 (configuration not stated),-1.42 (inactive)
25,CCOC(=O)N/N=C/c1cn(Cc2ccccc2Cl)c2ccccc12,-1.11 (inactive)

row,SMILES,z-score
1,Cc1cccc(-n2c(C)cc(/C=N\NC(=O)c3cccs3)c2C)c1,-0.91 (inactive)
2,Cc1ccc(C(=O)N/C(=C/c2cccnc2)C(=O)O)cc1,0.41 (inactive)
3,COC(=O)[C@H]1Cc2cnoc2C[C@]1(C)C(=O)O,1.39 (inactive)
4,COc1ccc(N2C(=O)CNC2=S)cc1,0.4 (inactive)
5,Cc1cc([N+](=O)[O-])ccc1NC1CCCC1,0.61 (inactive)
6,CCCn1c(C)cc(C(=O)COC(=O)c2c(C)nn(-c3ccccc3)c2C)c1C,1.05 (inactive)
7,C=CCOC(=O)C1=C(C)NC(C)=C(C(=O)OCC=C)C1c1cccs1,-3.93 (active)
8,CCCCCCc1cc2cc(-c3nnc(-c4ccccc4)o3)c(=O)oc2cc1O,-3.06 (active)
9,CCOc1ccc(NC(=O)CCC(=O)N/N=C/c2ccc([N+](=O)[O-])s2)cc1,0.19 (inactive)
10,COc1ccc(/C=N/N=C/c2c[nH]c(=O)c(C#N)c2Nc2ccccc2)cc1,0.79 (inactive)
11,Cc1ccc(NC(=O)CC2C(=O)N(Cc3ccccc3)C(=S)N2NC(=O)c2cccc(F)c2)c(C)c1 (configuration not stated),-1.13 (inactive)
12,C=CCn1c(SCC(=O)Nc2nc3ccccc3s2)nnc1-c1ccccc1O,-3.16 (active)
13,CCC(C)(C)n1nnnc1C(c1cccs1)N1CCN(c2nc3ccccc3s2)CC1 (configuration not stated),-3.48 (active)
14,C=CCn1c(SCc2cccc(F)c2)nc2cc(C(=O)N3CCC(C(N)=O)CC3)ccc2c1=O,-1.07 (inactive)
15,COc1cc(C(=O)Nc2nccs2)cc(OC)c1OC,-2.06 (inactive)
16,CCn1c(SCC(=O)Nc2ccc(C)cc2)nc2nc3c(cc2c1=O)CCCC3,-2.19 (inactive)
17,COc1cc(OC)nc(N/N=C(\c2ccccc2)c2ccncc2)n1,2.22 (inactive)
18,CCCC(=O)Nc1ccccc1N1CCN(C(=O)c2ccccc2)CC1,-1.16 (inactive)
19,Cc1cc(SCC(=O)c2ccccc2)nc(SCC(=O)c2ccccc2)n1,-3.01 (active)
20,CNc1ccc(NC(C)=O)cc1[N+](=O)[O-],-0.8 (inactive)
21,COCCn1nnnc1C(c1ccccc1Cl)N1CCN(c2ccccc2OC)CC1 (configuration not stated),0.11 (inactive)
22,COCCNC(=O)Cn1cc(C(=O)c2cccs2)c2ccccc21,-0.12 (inactive)
23,Cc1cc2c(c(=O)n1Cc1ccco1)C(c1ccccc1)C(C#N)=C(N)O2 (configuration not stated),1.13 (inactive)
24,Cc1ccc(C(=O)N2CC(=O)Nc3ccccc32)o1,-0.11 (inactive)
25,COC(=O)N/N=C/c1cn(CCCOc2ccc(C)cc2)c2ccccc12,-1.26 (inactive)

row,SMILES,z-score
1,Cc1ccc(C(=O)Nc2ccc3c(c2)OCO3)cc1S(=O)(=O)N1CCCCC1,-0.16 (inactive)
2,COc1ccc(-c2cc(C3CCN(c4ncccc4[N+](=O)[O-])CC3)[nH]n2)cc1,-3.98 (active)
3,CCCc1nc2ccccc2c(C(=O)OCC(=O)c2ccc3c(c2)NC(=O)CO3)c1CC,-1.42 (inactive)
4,CCOc1cccc(-c2nn3c(-c4ccccn4)nnc3s2)c1,-1.53 (inactive)
5,O=C(Nc1ccc(-c2nnc(-c3ccccc3)o2)cc1)c1ccc(Br)o1,0.72 (inactive)
6,Cc1[nH]c(=O)c(C(=O)/C=C/c2ccccc2)c2c1CCCC2,-3.31 (active)
7,CCn1c(C(C)NC(=O)c2ccc(C)cc2)n[nH]c1=S (configuration not stated),0.28 (inactive)
8,COc1ccc(C(c2nnnn2Cc2cccs2)N2CCN(c3ccccc3)CC2)cc1OC (configuration not stated),-3.47 (active)
9,Cc1ccnc(NC(=O)c2ccoc2C)c1,0.21 (inactive)
10,O=C(CSC(=S)N1CCOCC1)c1ccccc1,0.14 (inactive)
11,CCCC(C)C(=O)OCC(=O)Nc1c(Br)cc(C)cc1Br (configuration not stated),1.59 (inactive)
12,N#CC1=C(N)N(c2ccccc2)C2=C(C(=O)CCC2)C1c1ccccc1 (configuration not stated),-0.02 (inactive)
13,CN1CCN(c2ccc(NC(=O)COc3ccc(Cl)cc3Cl)cc2)CC1,-0.4 (inactive)
14,COc1ccccc1Oc1ccc(N/C=C2/CCCC2=O)cc1,0.42 (inactive)
15,CS(=O)(=O)N(Cc1ccccc1)c1ccc(C(=O)NN=C2CCCCCC2)cc1,-0.45 (inactive)
16,FC(F)(F)c1cc(-c2ccco2)nc(NCc2ccc(Cl)cc2)n1,0.02 (inactive)
17,O=C(CN(c1ccc2c(c1)OCCO2)S(=O)(=O)c1ccccc1)Nc1ccc2c(c1)OCO2,-3.19 (active)
18,Cc1ccc(OCC(=O)OC(C)CN(C)Cc2ccccc2)cc1 (configuration not stated),2.87 (inactive)
19,Cc1ccc(O)c(CCc2ccccc2)n1,0.72 (inactive)
20,COc1ccc(-c2nnc(SCc3cccnc3)o2)cc1,-0.08 (inactive)
21,COc1ccc(-c2cc(C(F)(F)F)nc(SCC(=O)Nc3ccc4c(c3)OCO4)n2)cc1OC,-0.25 (inactive)
22,CSCCC(NC(=O)COc1ccccc1)C(=O)Nc1ccc(C)cc1 (configuration not stated),0.49 (inactive)
